Inconclusive results are not listed. A number with no mark means an inactive call. Activity calls are given as the source filed them. Unless noted, calls follow the shape of the dose curve; as a rule, active = well fitted curve in the direction sought with a large enough effect in the repeat runs; inconclusive = weak or mixed curves; inactive = no such curve, though single readings can be large; an effect the other way counts as inactive or inconclusive.

A short description of assay [1]: qHTS assay to identify small molecule antagonists of the vitamin D receptor (VDR) signaling pathway - cell viability counter screen (AID 743225). Also: nearly all actives have a fitted effect of over 50% in size. In outline: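 Viability counter screen run in the same wells as the beta-lactamase reporter assay: HEK 293T VDR-UAS-bla cells, 16 h compound exposure at 37C with 3 nM (final) 1-alpha,25-dihydroxyvitamin D3. CellTiter-Glo luminescence, 30 min, room temperature.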
On the technique in general: In qHTS, concentration-response curves come from the screen itself.

Assay [2] can be described thus: qHTS assay to identify small molecule agonists of the NFkB signaling pathway (AID 1159509; active = well fitted curve in the direction sought with a large enough effect in the signal ratio in the repeat runs, not every such curve was filed as active; the % refers to the signal ratio; also: series mostly up to about 61 µM). In a few lines: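 Beta-lactamase reporter assay run in quantitative high-throughput format on an NF-kB-responsive ME-180 line, with 5 hr compound treatment and a FRET-based blue/green fluorescence readout.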
Assay [3] can be described thus: qHTS assay to identify small molecule agonists of the NFkB signaling pathway - cell viability counter screen (AID 1159515; calls by dose curve; also: series mostly up to about 61 µM; nearly all actives have a fitted effect of over 55% in size). In a few lines:
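Plate 2,000 NFkB-bla ME-180 cells/well; incubate overnight. Add compounds, 5 hr at 37 C. Add FRET substrate, 1.5 hr RT. Add CellTiter-Glo, 30 min RT; read luminescence.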

Assay [4] in a line: qHTS assay to identify small molecule agonists of the endoplasmic reticulum stress response signaling pathway (AID 1159516; active = well fitted activation curve with a large enough effect in the signal ratio in the repeat runs, not every such curve was filed as active; the % refers to the signal ratio). In outline: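 Beta-lactamase expression from the ER stress response element in HeLa reporter cells is quantified with the LiveBLAzer B/G FRET substrate, read at 405 nm excitation after 2 hr at room temperature, following 5 hr compound treatment at 37 C.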

Assay [5] can be described thus: qHTS assay to identify small molecule agonists of the endoplasmic reticulum stress response signaling pathway - cell viability counter screen (AID 1159517; calls by dose curve; also: series mostly up to about 61 µM; nearly all actives have a fitted effect of over 50% in size). In a few lines:
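After overnight attachment, ESRE-bla HeLa cells were treated with Tox21 library compounds for 5 hr. CellTiter-Glo luminescence, read 30 min post-addition at room temperature, reported viability.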

A short description of assay [6]: qHTS assay to identify small molecule antagonists of the retinoid-related orphan receptor gamma (ROR-gamma) signaling pathway - cell viability counter screen (AID 1159520). Also: nearly all actives have a fitted effect of over 50% in size. In a few lines:
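Cytotoxicity was read from cellular ATP (CellTiter-Glo luminescence) after 16 hr at 37 C with 1 uM doxycycline induction. The inducer was added 2 hr after compound transfer to Tet-on ROR gamma CHO cells.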

A short description of assay [7]: qHTS assay to identify small molecule agonists of the AP-1 signaling pathway - cell viability counter screen (AID 1159525; calls by dose curve; also: nearly all actives have a fitted effect of over 55% in size). In outline: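 Intracellular ATP by Cell Titer Glo luminescence (30 min, RT) in the same ME-180 AP-1-bla wells after the 5 h compound exposure at 37 °C. Normalised to tetra n-octyl ammonium bromide and DMSO controls.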
Assay [8] can be described thus: qHTS assay to identify small molecule agonists of the AP-1 signaling pathway (AID 1159526; calls by dose curve).
In assay [9] the target is Retinoic acid receptor RXR-alpha (Homo sapiens) (UniProt P19793). Nature of the assay: qHTS assay to identify small molecule agonists of the RXR signaling pathway (AID 1159527; calls by dose curve; also: nearly all actives have a fitted effect of over 35% in size; also: potency is read from the fitted curve at half-maximal effect). In a few lines: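 Agonist mode; 9-cis retinoic acid positive control. HEK 293T UAS-bla reporter cells, 2% charcoal-stripped FBS, 16 hr compound exposure at 37 C/5% CO2. LiveBLAzer B/G FRET substrate 2 hr RT; ex 405, em 460/530 nm.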

The nature of assay [10]: qHTS assay to identify small molecule agonists of the RXR signaling pathway - cell viability counter screen (AID 1159529). Also: series mostly up to about 77 µM; nearly all actives have a fitted effect of over 50% in size. In outline:
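Luminescence from CellTiter-Glo (30 min, RT) measured viability in the same wells as the beta-lactamase reporter readout. Cells: GeneBLAzer RXR-alpha HEK 293T, 2% charcoal-stripped FBS. Compound exposure 16 hr, 37 C.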

Assay [11] is described as follows: qHTS assay to identify small molecule antagonists of the retinoid acid receptor (RAR) signaling pathway - cell viability counter screen (AID 1159551). Also: nearly all actives have a fitted effect of over 35% in size. In a few lines:
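Viability of C3RL4 cells is quantified from ATP by luminescence after 6 h treatment at 37 C with compounds and 1 uM retinol.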

Assay [12] in a line: qHTS assay to identify small molecule antagonists of the retinoic acid receptor (RAR) signaling pathway (AID 1159552; also: nearly all actives have a fitted effect of over 50% in size). In a few lines: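 Luminescence from a RARE luciferase reporter in C3RL4 cells served as read-out. Cells received compounds together with 1 uM final retinol and incubated 6 hr at 37 C before detection reagent was added for 30 min at room temperature.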
A short description of assay [13]: qHTS assay to identify small molecule agonists of the retinoic acid receptor (RAR) signaling pathway (AID 1159553). In a few lines: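 Compounds dissolved in DMSO were pinned onto C3RL4 cells seeded the previous day, and plates were held 6 hr at 37 C. RARE-driven luciferase output was then read by luminescence.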
Assay [14] is described as follows: qHTS assay to identify small molecule antagonists of the estrogen related receptor (ERR) signaling pathway from Tox21 library - cell viability counter screen (AID 1224834). Also: nearly all actives have a fitted effect of over 30% in size. In outline: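 In this quantitative HTS format, ERR cells receive compounds in DMSO and are incubated for 17.5 h at 37 C. Live-cell protease activity is then detected with CellTiter-Fluor.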

Sequence of Retinoic acid receptor RXR-alpha (Homo sapiens) (P19793 whole entry, looked up): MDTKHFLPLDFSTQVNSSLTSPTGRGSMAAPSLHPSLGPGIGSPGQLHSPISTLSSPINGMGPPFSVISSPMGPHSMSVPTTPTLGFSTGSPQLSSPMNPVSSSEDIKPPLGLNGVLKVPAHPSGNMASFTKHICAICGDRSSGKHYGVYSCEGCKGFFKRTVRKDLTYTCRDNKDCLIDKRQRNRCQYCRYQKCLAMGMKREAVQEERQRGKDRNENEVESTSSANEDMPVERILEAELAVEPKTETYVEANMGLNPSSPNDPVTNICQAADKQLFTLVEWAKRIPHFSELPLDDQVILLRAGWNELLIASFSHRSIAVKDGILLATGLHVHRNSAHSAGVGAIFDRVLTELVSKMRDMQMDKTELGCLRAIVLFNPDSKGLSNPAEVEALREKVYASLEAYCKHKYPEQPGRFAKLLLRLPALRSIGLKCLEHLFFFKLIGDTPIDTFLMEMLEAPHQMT

With `CCOC(=O)c1ccccc1O`, the Potency entry in assay [1], in assay [6], in assay [8], in assay [9], in assay [10] and in [12] was “inactive” each time. For the same compound, the Potency result in assay [13] and in assay [14] was “inactive” in each case. Moreover, the call in assay [2], in [3], in assay [4], in assay [5], in assay [7] and in [11] was inactive.

As to `OCCN(CCO)c1ccccc1`, the Potency result in [1], in assay [6], in [8], in assay [9], in assay [10] and in assay [12] was “inactive” each time. Also, the Potency result in assay [14] is “inactive”. The outcome in assay [2], in assay [3], in assay [4], in assay [5], in assay [7] and in assay [11] was inactive.

With `Cc1ccc([N+](=O)[O-])cc1Cl`, the Potency result in [1], in [6], in assay [8], in assay [9], in assay [10] and in assay [12] was “inactive” throughout. The Potency result in assay [14] was “inactive”. Further, the compound was classed as inactive in [2], in assay [3], in [4], in assay [5], in assay [7] and in [11].

With `OCCN(CCO)CCN(CCO)CCO`, the Potency result in assay [1], in assay [6], in assay [8], in assay [9], in assay [10] and in assay [12] was “inactive” each time. In addition, in [13], the Potency result was “inactive”. In addition, the outcome in [2], in assay [3], in assay [4], in assay [5], in [7] and in assay [11] was inactive.

With `FC(F)(F)c1ccccc1`, the Potency entry in [1], in [6], in assay [8], in assay [9], in assay [10] and in assay [12] was “inactive” throughout. For the same compound, the Potency entry in [13] and in assay [14] was “inactive” throughout. The compound was classed as inactive in assay [2], in [3], in [4], in [5], in assay [7] and in [11].

In the case of `CCCCCCCCCC/C=C/C#N`, the Potency entry in assay [1], in assay [6], in [8], in assay [9], in [10] and in assay [12] was “inactive” throughout. The Potency result in assay [13] and in assay [14] was “inactive” in each case. Moreover, the call in assay [2], in [3], in assay [4], in assay [5], in assay [7] and in assay [11] was inactive.

In the case of `CC(C)S`, the Potency entry in assay [1], in [6], in assay [8], in assay [9], in [10] and in assay [12] was “inactive” each time. Further, the Potency entry in assay [13] and in assay [14] was “inactive” each time. Besides, the call in assay [2], in assay [3], in assay [4], in assay [5], in assay [7] and in assay [11] was inactive.

As to `C1CCOC1`, the compound was classed as inactive in assay [2], in [3], in assay [4], in assay [5], in assay [7] and in [11]. In addition, the Potency entry in assay [6], in assay [8], in [9], in assay [10], in assay [12] and in assay [14] was “inactive” in each case.

As for `CCCCCCn1c(=O)c2c(ncn2C)n(C)c1=O`, the Potency entry in assay [1], in assay [6], in [8], in [9], in assay [10] and in assay [12] was “inactive” throughout. The Potency entry in assay [13] and in assay [14] was “inactive” throughout. Moreover, the call in assay [2], in assay [3], in assay [4], in assay [5], in assay [7] and in [11] was inactive.

Regarding `O=C1C=CC(=O)O1`, the Potency result in assay [1], in assay [6], in assay [8], in assay [9], in assay [10] and in assay [12] was “inactive” throughout. Besides, the Potency result in assay [13] and in assay [14] was “inactive” each time. For the same compound, the compound was called inactive in assay [2], in assay [3], in assay [4], in assay [5], in [7] and in [11].

Turning to `O=C1CCCc2ccccc21`, the Potency result in [1], in assay [6], in assay [8], in assay [10], in [12] and in assay [13] was “inactive” each time. In addition, the compound was called inactive in assay [2], in assay [3], in [4], in [5], in assay [7] and in assay [11]. Further, in [9], the Potency is 6.99 µM (active).

Take `Cn1cnc2c(F)c(Nc3ccc(Br)cc3Cl)c(C(=O)NOCCO)cc21`: the Potency entry in assay [1], in [6], in [8], in assay [9], in assay [10] and in assay [12] was “inactive” throughout. Further, the Potency result in [13] and in [14] was “inactive” each time. For the same compound, the call in assay [2], in [3], in [4], in [5], in assay [7] and in assay [11] was inactive.

On to `OCCN1CCN(CCO)CC1`, for which the Potency entry in assay [1], in assay [6], in assay [8], in assay [9], in assay [10] and in assay [12] was “inactive” in each case. The Potency result in assay [13] and in assay [14] was “inactive” throughout. Moreover, the call in [2], in assay [3], in assay [4], in assay [5], in assay [7] and in assay [11] was inactive.

As to `COc1cc(Cl)ccc1Cl`, the Potency entry in [1], in assay [6], in [8], in [9], in assay [10] and in [12] was “inactive” in each case. Also, in [13], the Potency entry was “inactive”. In addition, the compound was called inactive in assay [2], in assay [3], in assay [4], in [5], in [7] and in assay [11].

Consider `O=C(O[C@@H](C(=O)O)[C@@H](OC(=O)c1ccccc1)C(=O)O)c1ccccc1`, for which the Potency entry in assay [1], in assay [6], in assay [8], in assay [9], in assay [10] and in [12] was “inactive” each time. Also, the Potency entry in assay [13] and in assay [14] was “inactive” each time. For the same compound, the compound was called inactive in assay [2], in [3], in assay [4], in assay [5], in assay [7] and in assay [11].

For the compound `C=Cc1ccccc1`, the Potency entry in assay [1], in assay [6], in assay [8], in [9], in assay [10] and in assay [12] was “inactive” each time. The Potency entry in [14] was “inactive”. Moreover, the result in [2], in assay [3], in assay [4], in assay [5], in [7] and in assay [11] was inactive.

For the compound `CN(CC1(C)CCCO1)S(=O)(=O)c1ccc(Cl)c(S(N)(=O)=O)c1` (configuration not stated), the Potency entry in assay [1], in [6], in [8], in assay [9], in assay [10] and in assay [12] was “inactive” each time. Besides, the Potency entry in assay [14] was “inactive”. Also, the compound was classed as inactive in assay [2], in [3], in [4], in assay [5], in [7] and in [11].

For `Cc1ncc(CO)c(CN)c1O`, the Potency entry in [1], in [6], in assay [8], in assay [9], in assay [10] and in assay [12] was “inactive” each time. Moreover, the Potency result in [13] and in [14] was “inactive” each time. The compound was called inactive in [2], in assay [3], in assay [4], in assay [5], in assay [7] and in [11].

`NC(=O)Cc1cccc(C(=O)c2ccccc2)c1N`: the Potency entry in [1], in assay [6], in assay [8], in assay [9], in [10] and in [12] was “inactive” in each case. In addition, the Potency result in assay [13] and in [14] was “inactive” in each case. For the same compound, the result in [2], in [3], in assay [4], in assay [5], in assay [7] and in [11] was inactive.

The values above are taken from PubChem BioAssay (Tox21).
